Data taken from PubChem BioAssay (NCATS).
Results filed as inconclusive are left out. Calls of active or inactive are those of the source. The call rests on the fitted dose curve; in most records, active means well fitted cell-killing curve with a large enough effect; inconclusive means small, poorly fitted or top-dose-only effect, or effect the other way; inactive means flat fitted curve, though single readings scatter.

Columns and labels:
Test in all cases: Primary qHTS to identify gynecologic anti-cancer compounds using libraries of approved drugs and bioactive compounds (AID 1345084); further: nearly all actives have a fitted effect of over 55% in size
Conditions in all cases: Gynecologic cancer cell panel viability, ATPlite luminescence, 48 h; series mostly up to 57.5 µM
[1] = test system: SKOV3
Method in brief: (§1)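 Cells, 1,000 per well, plated 16 h, then exposed 48 h at 37 C to compounds. Viability by ATPlite luminescence after 15 min at room temperature.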

[2] = test system: Tov-21-G
Method in brief: as §1

[3] = test system: Tov112D
Method in brief: as §1

Measured: Potency

COc1cc2ncnc(Oc3ccc(CC(=O)Nc4cnn(C(C)C)c4)cc3)c2cc1OC
inactive: all assays above

CC[C@H]1CN(c2nc(N)c(C(N)=O)nc2Cl)CCN1C1CCN(Cc2ccc(Cl)cc2)CC1
inactive: all assays above

CN(C)CCOc1cc(NS(=O)(=O)c2c(Cl)cc(C(F)(F)F)cc2Cl)ccc1Cl
inactive: all assays above

O=C(NCc1cccs1)c1cc2nc(-c3ccco3)cc(C(F)(F)Cl)n2n1
inactive: all assays above

Clc1ncoc1-c1c[nH]c2ccccc12
inactive: all assays above

CN(C)C(=O)Nc1cc(-c2ccccc2)ccc1N(C)C
inactive: all assays above

C/C=C(\C)C(=O)OC1C(C)C2(O)C(C=C(CO)CC3(O)C(=O)C(C)=CC32)C2C(C)(C)C12OC(=O)C(C)C (centres undefined)
inactive: all assays above

CCOc1ccc(S(=O)(=O)N2CCCCCC2)c2ccccc12
inactive: all assays above

CC(C)CCNc1ncccc1C(=O)N1CCN(Cc2ccccc2)CC1
inactive: all assays above

Cc1cc(C)c(-n2cc(C)c3c(Cl)nc(C)nc32)c(C)c1
inactive: all assays above

Cc1nc(Nc2ccc(F)cc2)nc(N2CCc3ccccc3C2C)c1C (centres undefined)
inactive: all assays above

Nc1nc(OCc2cc(Br)cs2)c2[nH]cnc2n1
inactive: all assays above

CC(=O)OCC(=O)[C@@]12O[C@@H]1C[C@H]1[C@@H]3CC=C4C[C@@H](O)CC[C@]4(C)[C@H]3CC[C@@]12C
inactive: all assays above
